Experimental data: the supplement of paper PMC11732987, “Enantioselective OTUD7B fragment discovery through chemoproteomics screening and high-throughput optimisation” (Communications Chemistry, 2025)

Legend:
Experiment in all cases: log2 ratio of Biotin-Ahx-Ub-VS probe labelling (fragment/DMSO); higher = less target engagement (more negative = stronger competition), active = hit call of the paper (q ≤ 0.05, log2 ratio ≤ -1)
Conditions in all cases: compound concentration: 200 uM; treatment time: 3 h
USP42 = molecular target: T1, USP42 (UniProt Q9H9J4)
T1 sequence (whole entry): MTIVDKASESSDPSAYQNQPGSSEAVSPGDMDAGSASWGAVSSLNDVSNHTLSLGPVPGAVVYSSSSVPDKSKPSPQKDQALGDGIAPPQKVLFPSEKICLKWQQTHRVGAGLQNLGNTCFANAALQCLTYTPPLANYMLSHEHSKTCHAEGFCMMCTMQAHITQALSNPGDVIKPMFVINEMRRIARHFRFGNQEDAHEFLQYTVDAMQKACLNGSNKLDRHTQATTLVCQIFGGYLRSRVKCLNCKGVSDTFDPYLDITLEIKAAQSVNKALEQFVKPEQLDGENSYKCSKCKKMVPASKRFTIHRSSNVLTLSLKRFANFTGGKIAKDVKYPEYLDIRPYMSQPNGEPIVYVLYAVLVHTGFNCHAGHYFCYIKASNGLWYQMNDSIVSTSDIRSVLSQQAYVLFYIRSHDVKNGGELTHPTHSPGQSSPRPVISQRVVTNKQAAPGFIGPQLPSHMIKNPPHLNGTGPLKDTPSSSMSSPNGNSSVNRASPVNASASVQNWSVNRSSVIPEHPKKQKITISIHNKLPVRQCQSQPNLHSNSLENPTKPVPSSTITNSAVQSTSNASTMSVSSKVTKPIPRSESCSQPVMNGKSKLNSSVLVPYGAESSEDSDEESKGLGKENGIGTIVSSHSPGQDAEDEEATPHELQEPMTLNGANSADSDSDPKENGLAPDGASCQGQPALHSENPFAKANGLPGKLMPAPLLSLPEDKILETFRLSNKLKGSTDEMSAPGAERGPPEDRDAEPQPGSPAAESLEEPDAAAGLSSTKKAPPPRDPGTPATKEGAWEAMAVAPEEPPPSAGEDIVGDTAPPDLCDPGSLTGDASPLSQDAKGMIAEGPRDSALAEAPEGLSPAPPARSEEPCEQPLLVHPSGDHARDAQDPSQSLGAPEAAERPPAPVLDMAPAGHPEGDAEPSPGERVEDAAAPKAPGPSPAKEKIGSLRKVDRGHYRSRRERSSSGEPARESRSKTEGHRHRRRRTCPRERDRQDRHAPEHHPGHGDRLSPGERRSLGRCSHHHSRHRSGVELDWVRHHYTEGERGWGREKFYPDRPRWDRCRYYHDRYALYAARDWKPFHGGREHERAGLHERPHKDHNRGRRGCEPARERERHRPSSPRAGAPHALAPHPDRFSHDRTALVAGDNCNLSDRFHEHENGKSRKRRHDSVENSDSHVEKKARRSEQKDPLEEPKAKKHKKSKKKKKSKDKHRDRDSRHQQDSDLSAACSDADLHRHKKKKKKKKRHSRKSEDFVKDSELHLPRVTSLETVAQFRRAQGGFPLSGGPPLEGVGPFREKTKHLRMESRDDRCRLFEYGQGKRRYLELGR
In short: (§1)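 HEK293T lysate (495 µg per sample, in Tris/CHAPS/IGEPAL buffer with protease inhibitors) was treated in triplicate with fragment at 200 µM or with DMSO for 3 h. It was then treated with Biotin-Ahx-Ub-VS (0.5 µM final) for 1 h. Labelled DUBs were NeutrAvidin-enriched, digested with LysC and trypsin, and run by diaPASEF LC-MS/MS. Spectronaut label-free quantities were global-median-normalised. Values are average log2 ratios fragment/DMSO by unpaired t-test, using proteins with ≥2 unique peptides.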

USP46 = USP46 (UniProt P62068)
Chain of USP46 (P62068 whole entry): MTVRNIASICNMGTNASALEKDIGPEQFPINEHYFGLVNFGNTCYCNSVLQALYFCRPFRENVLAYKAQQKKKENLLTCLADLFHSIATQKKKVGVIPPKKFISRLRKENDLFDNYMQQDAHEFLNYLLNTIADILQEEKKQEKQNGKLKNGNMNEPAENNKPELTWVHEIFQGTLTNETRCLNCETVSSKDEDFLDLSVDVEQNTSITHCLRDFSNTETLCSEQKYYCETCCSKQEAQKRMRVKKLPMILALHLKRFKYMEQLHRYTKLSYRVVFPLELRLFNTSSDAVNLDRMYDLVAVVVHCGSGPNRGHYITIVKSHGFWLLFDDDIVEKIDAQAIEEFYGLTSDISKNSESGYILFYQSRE
In short: as §1

USP47 = molecular target: T2, USP47 (UniProt Q96K76)
T2 sequence (whole entry): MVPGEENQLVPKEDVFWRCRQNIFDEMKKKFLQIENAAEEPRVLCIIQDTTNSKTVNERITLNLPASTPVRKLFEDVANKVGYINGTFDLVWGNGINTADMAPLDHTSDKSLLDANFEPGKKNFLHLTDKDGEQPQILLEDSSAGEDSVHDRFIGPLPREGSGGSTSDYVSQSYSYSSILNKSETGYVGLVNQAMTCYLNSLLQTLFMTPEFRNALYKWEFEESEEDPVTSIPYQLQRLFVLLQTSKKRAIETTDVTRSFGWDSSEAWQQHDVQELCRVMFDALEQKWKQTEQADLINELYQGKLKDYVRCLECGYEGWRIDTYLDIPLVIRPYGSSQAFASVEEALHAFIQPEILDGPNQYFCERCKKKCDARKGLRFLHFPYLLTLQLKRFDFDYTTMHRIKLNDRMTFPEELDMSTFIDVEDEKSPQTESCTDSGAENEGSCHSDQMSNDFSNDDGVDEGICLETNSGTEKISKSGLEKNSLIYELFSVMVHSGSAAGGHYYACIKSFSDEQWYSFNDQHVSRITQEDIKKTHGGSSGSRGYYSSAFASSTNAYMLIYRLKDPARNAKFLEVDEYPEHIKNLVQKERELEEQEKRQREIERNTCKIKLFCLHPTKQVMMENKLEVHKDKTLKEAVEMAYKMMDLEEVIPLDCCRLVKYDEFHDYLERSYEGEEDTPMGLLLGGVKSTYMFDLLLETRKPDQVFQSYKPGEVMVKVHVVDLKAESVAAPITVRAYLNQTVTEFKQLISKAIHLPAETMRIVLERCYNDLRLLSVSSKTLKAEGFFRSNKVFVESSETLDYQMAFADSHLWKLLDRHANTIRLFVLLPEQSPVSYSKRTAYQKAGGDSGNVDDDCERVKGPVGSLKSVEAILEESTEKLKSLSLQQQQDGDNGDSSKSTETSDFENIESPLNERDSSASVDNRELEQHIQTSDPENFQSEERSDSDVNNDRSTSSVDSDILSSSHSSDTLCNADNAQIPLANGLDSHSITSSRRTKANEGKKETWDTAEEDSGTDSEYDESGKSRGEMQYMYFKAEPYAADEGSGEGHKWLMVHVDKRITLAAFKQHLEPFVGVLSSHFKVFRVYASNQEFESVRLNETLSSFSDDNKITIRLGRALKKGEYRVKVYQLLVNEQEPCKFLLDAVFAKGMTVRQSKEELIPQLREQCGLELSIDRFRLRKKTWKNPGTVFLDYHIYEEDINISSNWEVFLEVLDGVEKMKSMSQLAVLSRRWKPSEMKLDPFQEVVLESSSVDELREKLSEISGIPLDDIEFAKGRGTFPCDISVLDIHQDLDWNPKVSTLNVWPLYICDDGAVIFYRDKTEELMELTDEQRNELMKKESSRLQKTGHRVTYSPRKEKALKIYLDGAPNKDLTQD
In short: as §1

USP48 = molecular target: T3, USP48 (UniProt Q86UV5)
T3 sequence (whole entry): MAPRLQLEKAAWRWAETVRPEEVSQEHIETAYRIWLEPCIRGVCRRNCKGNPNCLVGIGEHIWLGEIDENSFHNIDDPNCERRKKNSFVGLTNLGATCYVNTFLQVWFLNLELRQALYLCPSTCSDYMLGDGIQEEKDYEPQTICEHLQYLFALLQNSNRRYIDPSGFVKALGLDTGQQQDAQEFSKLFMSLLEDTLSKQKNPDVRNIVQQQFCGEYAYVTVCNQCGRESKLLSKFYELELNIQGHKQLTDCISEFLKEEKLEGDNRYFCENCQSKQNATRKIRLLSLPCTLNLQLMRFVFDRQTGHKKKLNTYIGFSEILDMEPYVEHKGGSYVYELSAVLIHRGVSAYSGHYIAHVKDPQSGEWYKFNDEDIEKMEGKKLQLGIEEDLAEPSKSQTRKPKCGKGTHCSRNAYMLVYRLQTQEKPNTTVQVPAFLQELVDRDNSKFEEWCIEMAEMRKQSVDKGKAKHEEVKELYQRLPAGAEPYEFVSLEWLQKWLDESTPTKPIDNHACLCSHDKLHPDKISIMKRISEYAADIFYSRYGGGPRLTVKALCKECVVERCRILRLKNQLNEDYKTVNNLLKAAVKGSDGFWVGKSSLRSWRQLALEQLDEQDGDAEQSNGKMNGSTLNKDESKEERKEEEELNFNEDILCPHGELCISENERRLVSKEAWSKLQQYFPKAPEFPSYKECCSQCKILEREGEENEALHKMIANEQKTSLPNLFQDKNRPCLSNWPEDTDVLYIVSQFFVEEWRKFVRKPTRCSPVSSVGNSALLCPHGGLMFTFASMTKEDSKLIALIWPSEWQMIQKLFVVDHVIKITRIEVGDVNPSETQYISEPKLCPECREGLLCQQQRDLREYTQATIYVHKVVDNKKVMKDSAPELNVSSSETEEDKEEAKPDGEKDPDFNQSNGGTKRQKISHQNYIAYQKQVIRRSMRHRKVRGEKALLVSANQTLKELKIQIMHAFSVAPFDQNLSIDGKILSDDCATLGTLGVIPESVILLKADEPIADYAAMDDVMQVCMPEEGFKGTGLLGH
In short: as §1

USP5 = molecular target: T4, USP5 (UniProt P45974)
T4 sequence (whole entry): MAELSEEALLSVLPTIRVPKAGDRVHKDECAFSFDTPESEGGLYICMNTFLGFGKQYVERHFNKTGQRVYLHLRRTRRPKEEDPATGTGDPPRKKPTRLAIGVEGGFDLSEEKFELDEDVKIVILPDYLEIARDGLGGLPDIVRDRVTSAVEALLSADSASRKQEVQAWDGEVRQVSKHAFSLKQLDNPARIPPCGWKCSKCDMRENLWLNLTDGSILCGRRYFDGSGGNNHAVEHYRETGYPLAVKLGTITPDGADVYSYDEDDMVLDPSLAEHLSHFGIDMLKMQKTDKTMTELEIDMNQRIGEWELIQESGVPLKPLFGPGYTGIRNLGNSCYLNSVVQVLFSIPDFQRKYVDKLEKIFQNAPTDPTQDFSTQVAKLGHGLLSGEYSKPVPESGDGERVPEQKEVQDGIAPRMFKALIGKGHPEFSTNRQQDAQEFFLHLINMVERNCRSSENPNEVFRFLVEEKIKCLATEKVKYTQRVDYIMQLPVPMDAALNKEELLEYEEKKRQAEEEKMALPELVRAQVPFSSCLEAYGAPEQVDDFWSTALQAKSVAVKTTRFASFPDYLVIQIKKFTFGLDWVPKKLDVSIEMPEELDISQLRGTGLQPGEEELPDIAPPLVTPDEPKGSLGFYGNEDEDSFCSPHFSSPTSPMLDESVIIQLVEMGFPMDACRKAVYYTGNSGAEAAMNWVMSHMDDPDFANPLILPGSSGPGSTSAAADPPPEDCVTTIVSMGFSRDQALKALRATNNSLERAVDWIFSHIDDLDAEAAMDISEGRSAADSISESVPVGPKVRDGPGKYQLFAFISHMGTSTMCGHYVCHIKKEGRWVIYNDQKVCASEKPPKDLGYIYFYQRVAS
In short: as §1

USP54 = USP54 (UniProt Q70EL1)
Chain of USP54 (Q70EL1 whole entry): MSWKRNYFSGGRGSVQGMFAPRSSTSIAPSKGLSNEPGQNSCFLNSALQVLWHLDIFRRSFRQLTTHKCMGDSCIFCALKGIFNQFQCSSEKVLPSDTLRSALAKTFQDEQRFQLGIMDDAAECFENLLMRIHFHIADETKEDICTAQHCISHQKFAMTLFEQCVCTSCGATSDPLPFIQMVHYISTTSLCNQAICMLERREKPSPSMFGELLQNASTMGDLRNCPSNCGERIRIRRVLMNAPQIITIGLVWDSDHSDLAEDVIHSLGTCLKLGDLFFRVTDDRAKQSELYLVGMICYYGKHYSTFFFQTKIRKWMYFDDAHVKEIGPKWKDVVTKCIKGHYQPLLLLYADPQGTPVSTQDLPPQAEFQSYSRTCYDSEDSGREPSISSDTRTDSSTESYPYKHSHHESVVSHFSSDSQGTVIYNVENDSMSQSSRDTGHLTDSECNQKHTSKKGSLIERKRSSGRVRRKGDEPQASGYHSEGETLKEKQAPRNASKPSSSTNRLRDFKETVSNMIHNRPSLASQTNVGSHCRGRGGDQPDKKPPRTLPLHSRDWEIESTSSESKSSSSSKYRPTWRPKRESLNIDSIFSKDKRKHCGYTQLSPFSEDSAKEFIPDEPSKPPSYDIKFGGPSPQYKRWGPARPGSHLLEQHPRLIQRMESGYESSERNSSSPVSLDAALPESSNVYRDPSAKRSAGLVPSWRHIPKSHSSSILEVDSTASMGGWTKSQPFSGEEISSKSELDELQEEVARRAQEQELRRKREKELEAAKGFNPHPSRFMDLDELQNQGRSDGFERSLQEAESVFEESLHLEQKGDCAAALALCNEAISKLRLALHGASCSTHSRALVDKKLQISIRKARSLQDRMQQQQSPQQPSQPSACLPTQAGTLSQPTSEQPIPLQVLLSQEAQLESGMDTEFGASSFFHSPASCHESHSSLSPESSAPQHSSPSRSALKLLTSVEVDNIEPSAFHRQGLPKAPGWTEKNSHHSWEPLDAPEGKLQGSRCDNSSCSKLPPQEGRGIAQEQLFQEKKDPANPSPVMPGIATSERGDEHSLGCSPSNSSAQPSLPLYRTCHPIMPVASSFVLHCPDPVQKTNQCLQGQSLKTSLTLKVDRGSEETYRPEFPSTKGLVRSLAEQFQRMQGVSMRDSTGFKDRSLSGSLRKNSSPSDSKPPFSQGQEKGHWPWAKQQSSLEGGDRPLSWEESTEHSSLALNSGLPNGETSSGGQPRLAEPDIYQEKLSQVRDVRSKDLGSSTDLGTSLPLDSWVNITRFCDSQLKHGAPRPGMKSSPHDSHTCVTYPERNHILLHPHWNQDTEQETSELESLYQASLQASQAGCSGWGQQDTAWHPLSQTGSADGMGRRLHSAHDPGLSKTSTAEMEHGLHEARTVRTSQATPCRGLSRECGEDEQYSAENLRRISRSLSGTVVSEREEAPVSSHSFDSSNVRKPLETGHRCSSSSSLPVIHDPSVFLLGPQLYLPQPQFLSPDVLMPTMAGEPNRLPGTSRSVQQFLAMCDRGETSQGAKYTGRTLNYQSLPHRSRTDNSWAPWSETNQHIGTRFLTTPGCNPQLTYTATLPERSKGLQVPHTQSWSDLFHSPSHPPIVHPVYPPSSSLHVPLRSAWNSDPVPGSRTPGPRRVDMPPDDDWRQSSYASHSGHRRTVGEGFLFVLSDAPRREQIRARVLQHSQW
In short: as §1

USP7 = USP7 (UniProt Q93009)
Chain of USP7 (Q93009 whole entry, looked up): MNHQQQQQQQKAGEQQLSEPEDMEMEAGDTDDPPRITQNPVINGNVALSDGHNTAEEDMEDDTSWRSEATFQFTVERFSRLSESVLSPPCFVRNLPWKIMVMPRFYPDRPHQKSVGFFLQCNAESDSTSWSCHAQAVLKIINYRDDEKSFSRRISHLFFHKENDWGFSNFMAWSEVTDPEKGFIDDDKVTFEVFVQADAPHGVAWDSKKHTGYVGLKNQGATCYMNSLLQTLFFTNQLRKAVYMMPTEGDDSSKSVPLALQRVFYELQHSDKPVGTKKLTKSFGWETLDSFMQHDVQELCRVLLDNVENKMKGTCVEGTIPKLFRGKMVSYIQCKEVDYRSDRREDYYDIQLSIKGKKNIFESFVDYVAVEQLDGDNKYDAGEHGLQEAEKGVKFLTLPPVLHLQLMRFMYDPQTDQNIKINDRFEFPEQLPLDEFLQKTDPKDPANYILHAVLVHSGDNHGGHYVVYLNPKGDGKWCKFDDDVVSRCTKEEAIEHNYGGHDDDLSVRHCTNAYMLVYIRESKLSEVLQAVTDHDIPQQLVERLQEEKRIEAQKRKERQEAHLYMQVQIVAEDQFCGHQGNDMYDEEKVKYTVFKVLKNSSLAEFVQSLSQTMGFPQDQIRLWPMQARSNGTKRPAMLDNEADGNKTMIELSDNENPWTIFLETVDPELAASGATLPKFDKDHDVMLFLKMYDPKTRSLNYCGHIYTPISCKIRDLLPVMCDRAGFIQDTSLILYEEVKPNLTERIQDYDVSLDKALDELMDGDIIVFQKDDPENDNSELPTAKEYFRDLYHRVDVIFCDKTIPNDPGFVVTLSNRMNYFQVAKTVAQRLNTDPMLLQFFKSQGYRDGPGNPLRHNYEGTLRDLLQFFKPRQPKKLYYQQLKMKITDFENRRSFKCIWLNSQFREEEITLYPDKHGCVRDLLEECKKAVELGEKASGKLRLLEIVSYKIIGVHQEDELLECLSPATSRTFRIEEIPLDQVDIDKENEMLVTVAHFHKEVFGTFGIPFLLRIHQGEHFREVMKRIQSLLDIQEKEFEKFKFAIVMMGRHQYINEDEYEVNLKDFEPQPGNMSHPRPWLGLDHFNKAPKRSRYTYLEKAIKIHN
In short: as §1

USP8 = molecular target: T5, USP8 (UniProt P40818)
T5 sequence (whole entry): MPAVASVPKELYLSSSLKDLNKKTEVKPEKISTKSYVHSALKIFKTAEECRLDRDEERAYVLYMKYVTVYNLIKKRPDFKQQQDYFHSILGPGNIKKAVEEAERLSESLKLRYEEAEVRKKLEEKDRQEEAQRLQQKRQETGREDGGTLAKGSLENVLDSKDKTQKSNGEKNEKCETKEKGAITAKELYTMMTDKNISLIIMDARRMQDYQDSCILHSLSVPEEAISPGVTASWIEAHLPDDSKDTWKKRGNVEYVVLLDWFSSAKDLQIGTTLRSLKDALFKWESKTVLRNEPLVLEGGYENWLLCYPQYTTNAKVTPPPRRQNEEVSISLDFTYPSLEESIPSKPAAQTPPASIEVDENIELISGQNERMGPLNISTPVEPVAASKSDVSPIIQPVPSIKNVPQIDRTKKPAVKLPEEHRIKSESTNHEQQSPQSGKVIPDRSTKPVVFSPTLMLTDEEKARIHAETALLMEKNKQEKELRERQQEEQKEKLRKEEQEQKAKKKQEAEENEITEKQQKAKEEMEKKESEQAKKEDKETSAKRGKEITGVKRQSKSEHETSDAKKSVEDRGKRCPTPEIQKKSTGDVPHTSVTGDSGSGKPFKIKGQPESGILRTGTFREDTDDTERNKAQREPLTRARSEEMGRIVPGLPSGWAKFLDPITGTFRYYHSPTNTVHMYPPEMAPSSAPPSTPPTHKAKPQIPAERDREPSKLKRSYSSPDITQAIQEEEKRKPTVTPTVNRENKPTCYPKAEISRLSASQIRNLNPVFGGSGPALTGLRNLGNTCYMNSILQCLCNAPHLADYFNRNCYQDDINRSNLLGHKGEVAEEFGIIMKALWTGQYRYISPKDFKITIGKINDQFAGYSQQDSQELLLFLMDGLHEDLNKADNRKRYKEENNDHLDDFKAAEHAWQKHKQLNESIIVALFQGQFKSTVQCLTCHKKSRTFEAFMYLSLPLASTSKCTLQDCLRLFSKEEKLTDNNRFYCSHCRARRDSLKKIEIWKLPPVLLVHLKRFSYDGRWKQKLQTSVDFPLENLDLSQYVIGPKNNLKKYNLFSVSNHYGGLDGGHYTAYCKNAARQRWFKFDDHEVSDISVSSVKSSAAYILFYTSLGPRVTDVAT
In short: as §1

Measured: log2 ratio of Biotin-Ahx-Ub-VS probe labelling

Cc1ccc(CN(CCO)C(=O)CCl)cc1
inactive: USP42 -0.148 | USP46 -0.105 | USP47 -0.828 | USP48 -0.292 | USP5 -0.134 | USP54 0.222 | USP7 -0.788 | USP8 -0.664
